This is an account of results in paper PMC5540273 (PLoS ONE, 2017).

Molecules are shown by their SMILES. Where “and” joins values, the source holds several entries; their conditions need not be identical. Equal entries are not always repeated. Where two headings read alike, the source gives them in different places.

One assay has as its system AAK1. The following applies: concentration: 1 μM, replicates: in singlicate, n = 1.
The test system of another assay is ABL1-nonphosphorylated. The conditions noted are these: concentration: 1 μM, replicates: in singlicate, n = 1.
A further assay relates to ABL1-phosphorylated. The following applies: concentration: 1 μM, replicates: in singlicate, n = 1.
For another assay, the system named is ABL2. The conditions noted are these: concentration: 1 μM, replicates: in singlicate, n = 1.
The subject of another assay is ACVR1B. The following applies: concentration: 1 μM, replicates: in singlicate, n = 1.
The test system of another assay is ACVR1. The conditions noted are these: concentration: 1 μM, replicates: in singlicate; n = 1.
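Note: KINOMEscan kinase panel screen.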

With `Nc1nc(-c2ccc3c(N)n[nH]c3c2)cc(N2CCCC2)n1` [GSK2227430], the “%Inh” value stood at 17% with AAK1; 0% in the assay with ABL1-nonphosphorylated; 0% in the assay on ABL1-phosphorylated; 0% with ABL2; 0% in the assay with ACVR1B; 0% in the assay with ACVR1.

As for `CSc1ccc(-c2cc3ncnc(SCC(=O)O)c3s2)cc1`, the “%Inh” value with AAK1, in the assay on ABL1-nonphosphorylated, in the assay on ABL1-phosphorylated, in the assay on ABL2, in the assay on ACVR1B and with ACVR1 was 0% throughout.

Regarding `Fc1ccc(-c2nn3c(OCC(F)(F)F)cccc3c2-c2ccncc2)cc1` [GW514784], the “%Inh” value in the assay with AAK1 was found to be 0%; in the assay with ABL1-nonphosphorylated, 0%; in the assay with ABL1-phosphorylated it was 0%; in the assay with ABL2, 5%; in the assay with ACVR1B, 61%; in the assay with ACVR1 it was 13%.

For the compound `[2H]C([2H])(c1cccc(C(F)(F)F)c1C)n1ccn2c(=O)nc(N3CCOCC3)cc12` [GSK2336394], the “%Inh” value came to 0% with AAK1; 0% in the assay on ABL1-nonphosphorylated; 0% in the assay on ABL1-phosphorylated; 17% in the assay with ABL2; 0% in the assay on ACVR1B; 0% with ACVR1.

For `COC(=O)Nc1nc2cc(Oc3ccc(NC(=O)Nc4cc(F)ccc4F)cc3)ccc2[nH]1.Cl` [GW701424], the “%Inh” value in the assay with AAK1 amounted to 30%; in the assay on ABL1-nonphosphorylated, 94.5%; in the assay on ABL1-phosphorylated it was 40%; in the assay with ABL2 it was 74%; in the assay with ACVR1B it was 0%; in the assay with ACVR1 it was 0%.

For the compound `COc1ccc(CNC(=O)NC2CCN(c3ccnc(Nc4ccc(OC)cc4)n3)C2)cc1` (stereo not drawn) [GSK1379727], the “%Inh” value in the assay with AAK1 came to 0%; in the assay with ABL1-nonphosphorylated, 0%; in the assay on ABL1-phosphorylated, 0%; in the assay on ABL2 it was 2%; with ACVR1B, 0%; in the assay with ACVR1, 0%.

Turning to `COc1ccc(S(=O)(=O)NC2CCN(c3cc(C)nc(Nc4cccc(C#N)c4)n3)CC2)cc1.O=C(O)C(F)(F)F` [GSK1653539], the “%Inh” value in the assay on AAK1 came out at 0%; with ABL1-nonphosphorylated, 0%; in the assay with ABL1-phosphorylated it was 0%; in the assay with ABL2 it was 1%; with ACVR1B, 0%; with ACVR1, 0%.

As to `CCc1ccnc(/C=C/c2n[nH]c3cc(Sc4ccccc4C(=O)NC)ccc23)c1`, the “%Inh” value in the assay on AAK1 was determined as 22%; in the assay on ABL1-nonphosphorylated, 98%; with ABL1-phosphorylated, 89%; in the assay with ABL2 it was 76%; in the assay with ACVR1B, 3%; in the assay with ACVR1 it was 0%.

Regarding `NCC(NC(=O)c1cc(-c2cn[nH]c2)c(-c2ccnc3[nH]ccc23)s1)c1ccccc1.O=C(O)C(F)(F)F.O=C(O)C(F)(F)F` (stereo not drawn) [GSK1325775], the “%Inh” value with AAK1 is recorded as 86%; in the assay with ABL1-nonphosphorylated, 1%; with ABL1-phosphorylated it was 0%; in the assay with ABL2 it was 0%; in the assay with ACVR1B, 0%; in the assay on ACVR1, 52%.

As to `CN1c2ccc(CNc3ccc(F)cc3)cc2-c2c(cnn2C)S1(=O)=O`, the “%Inh” value with AAK1 came out at 0%; in the assay on ABL1-nonphosphorylated, 21%; with ABL1-phosphorylated, 0%; with ABL2, 0%; in the assay on ACVR1B, 0%; in the assay on ACVR1 it was 0%.

In the case of `O=C(NCCCN1CCOCC1)c1cccc(Nc2nccc(Nc3ccc(Oc4ccccc4)cc3)n2)c1` [GW663929], the “%Inh” value with AAK1 is 8%; with ABL1-nonphosphorylated, 73%; with ABL1-phosphorylated, 45%; in the assay with ABL2, 47%; with ACVR1B, 0%; with ACVR1 it was 14%.

On to `CC(C)Oc1ccc2c(-c3ccnc(Nc4ccc(N5CCN(C)CC5)cc4)n3)cnn2n1` [GW696155], for which the “%Inh” value is listed as 90% in the assay on AAK1; 39% in the assay on ABL1-nonphosphorylated; 53% in the assay with ABL1-phosphorylated; 14% in the assay on ABL2; 0% with ACVR1B; 69% with ACVR1.

Turning to `Cc1cccc(-c2nc(Nc3ccc4ncsc4c3)c3ccccc3n2)n1` [GW867588], the “%Inh” value came out at 7% with AAK1; 0% in the assay on ABL1-nonphosphorylated; 0% with ABL1-phosphorylated; 20% in the assay with ABL2; 35% with ACVR1B; 15% in the assay with ACVR1.

In the case of `O=C1Cc2cc(Nc3nc(NCc4cccc(S(=O)(=O)C(F)(F)F)c4)ncc3C(F)(F)F)ccc2N1`, the “%Inh” value in the assay with AAK1 was 8%; in the assay on ABL1-nonphosphorylated it was 0%; with ABL1-phosphorylated it was 0%; in the assay on ABL2 it was 0%; with ACVR1B it was 0%; in the assay with ACVR1 it was 3%.

As to `O=C(NOCC1CC1)c1ccc(F)c(F)c1Nc1ccc(I)cc1Cl`, the “%Inh” value with AAK1, with ABL1-nonphosphorylated, with ABL1-phosphorylated, in the assay on ABL2, in the assay with ACVR1B and with ACVR1 was 0% in each case.

On to `Fc1ccc(-c2ncn(CCCN3CCOCC3)c2-c2cccnc2)cc1` [SB-211743], for which the “%Inh” value in the assay with AAK1 came to 0%; in the assay on ABL1-nonphosphorylated, 30%; in the assay with ABL1-phosphorylated, 34%; in the assay with ABL2, 0%; in the assay with ACVR1B, 0%; in the assay with ACVR1, 2%.

Regarding `Cc1c2ccc(N(C)c3ccnc(Nc4cccc(S(N)(=O)=O)c4)n3)cc2nn1Cc1ccccc1.Cl.Cl` [GW787226], the “%Inh” value in the assay on AAK1 was found to be 2%; with ABL1-nonphosphorylated, 98.4%; with ABL1-phosphorylated, 61%; in the assay with ABL2, 71%; in the assay with ACVR1B, 6%; in the assay on ACVR1, 0%.

For `Cl.Oc1cccc(Nc2ccnc3cc(-c4ccncc4)ccc23)c1` [GW494601], the “%Inh” value stood at 42% in the assay on AAK1; 100% in the assay on ABL1-nonphosphorylated; 99.9% in the assay on ABL1-phosphorylated; 99.4% in the assay with ABL2; 67% in the assay with ACVR1B; 99.8% in the assay on ACVR1.

Take `Nc1nccc(-c2c(-c3ccc(F)cc3)ncn2C2CCN(CC(F)(F)F)CC2)n1` [SB-236560]: the “%Inh” value in the assay with AAK1 turned out to be 5%; in the assay with ABL1-nonphosphorylated it was 46%; in the assay with ABL1-phosphorylated, 0%; in the assay on ABL2 it was 0%; in the assay on ACVR1B, 0%; with ACVR1, 19%.

For `C[C@@H](Oc1cc(-n2cnc3ccc(NC(=O)NC(C)(C)C)cc32)sc1C(N)=O)c1ccccc1Cl` [GSK346294], the “%Inh” value was 15% with AAK1; 0% in the assay on ABL1-nonphosphorylated; 0% with ABL1-phosphorylated; 9% with ABL2; 0% in the assay on ACVR1B; 0% with ACVR1.

As for `COc1cc(Nc2nccc(N3CCC(NC(=O)c4cccc(NC(C)=O)c4)C3)n2)cc(OC)c1OC` (stereo not drawn) [GSK1379754], the “%Inh” value stood at 76% in the assay with AAK1; 0% in the assay with ABL1-nonphosphorylated; 0% in the assay with ABL1-phosphorylated; 13% in the assay with ABL2; 0% with ACVR1B; 63% in the assay on ACVR1.

Consider `Cc1c(Cn2c(C)nn3c(=O)cc(N4CCOC(C)C4)nc23)cccc1C(F)(F)F` (stereo not drawn) [GSK2344444], for which the “%Inh” value turned out to be 0% with AAK1; 0% in the assay with ABL1-nonphosphorylated; 0% in the assay on ABL1-phosphorylated; 11% with ABL2; 0% with ACVR1B; 0% in the assay on ACVR1.

On to `COc1cc2c(cc1OC[C@@H](O)CO)ncc1c3ccc(C#N)cc3[nH]c21`, for which the “%Inh” value in the assay with AAK1 was 78%; in the assay with ABL1-nonphosphorylated it was 49%; in the assay on ABL1-phosphorylated it was 21%; with ABL2, 0%; with ACVR1B, 0%; in the assay with ACVR1 it was 0%.

With `COc1cc2ncn(-c3cc(OCc4sccc4Cl)c(C(N)=O)s3)c2cc1OC` [GSK448459], the “%Inh” value with AAK1 is reported as 42%; in the assay with ABL1-nonphosphorylated it was 0%; in the assay with ABL1-phosphorylated, 3%; in the assay with ABL2, 17%; in the assay with ACVR1B, 0%; with ACVR1, 18%.

For the compound `O=C(NCCNc1ccnc(Nc2ccc(F)cc2)n1)Nc1ccccc1F` [GSK1379880], the “%Inh” value with AAK1 came out at 0%; in the assay with ABL1-nonphosphorylated it was 0%; in the assay on ABL1-phosphorylated, 0%; in the assay on ABL2, 24%; in the assay with ACVR1B, 0%; in the assay on ACVR1, 0%.

`Cl.Cl.Cl.Fc1ccc(-c2ncn(C3CCNCC3)c2-c2ccnc(Nc3ccccc3)n2)cc1` [SB-238039]: the “%Inh” value with AAK1 is 0%; in the assay with ABL1-nonphosphorylated (1 µM), 0% and 63%; with ABL1-phosphorylated (1 µM), 31% and 12%; in the assay on ABL2 (1 µM), 5% and 3%; in the assay on ACVR1B (1 µM), 58% and 31%; in the assay on ACVR1, 16%.

As to `NCCNS(=O)(=O)c1ccc(-c2ccnc3[nH]ccc23)cc1` [GSK977617], the “%Inh” value was 67% and 57% with AAK1 (1 µM); 0% in the assay with ABL1-nonphosphorylated; 9% and 0% in the assay on ABL1-phosphorylated (1 µM); 22% and 1% with ABL2 (1 µM); 3% and 0% in the assay on ACVR1B (1 µM); 0% in the assay with ACVR1.

With `COc1cc2c(cc1OCCN1CCN(C)CC1)ncc1c3ccc(C#N)cc3[nH]c21`, the “%Inh” value in the assay with AAK1 is reported as 96.2%; in the assay on ABL1-nonphosphorylated, 82%; with ABL1-phosphorylated it was 69%; in the assay with ABL2, 6%; in the assay with ACVR1B it was 0%; with ACVR1, 0%.

As to `CCCCCc1nc2c(N)ncnc2n1CCCCC` [SKF-97255], the “%Inh” value is 6% with AAK1; 31% in the assay with ABL1-nonphosphorylated; 30% in the assay on ABL1-phosphorylated; 0% in the assay on ABL2; 26% in the assay with ACVR1B; 0% in the assay on ACVR1.

Turning to `Cn1cc(-c2ccc3c(c2)CCN3C(=O)Cc2ccccc2Cl)c2c(N)ncnc21` [GSK2608885], the “%Inh” value in the assay with AAK1 is 25%; in the assay on ABL1-nonphosphorylated it was 95.9%; in the assay with ABL1-phosphorylated, 23%; in the assay on ABL2 it was 85%; in the assay on ACVR1B, 0%; in the assay on ACVR1, 0%.

As for `Cc1nnc(-c2ccc3ncc(-c4ccc(S(C)=O)cc4)n3c2)o1` (stereo not drawn), the “%Inh” value in the assay with AAK1 amounted to 41%; in the assay with ABL1-nonphosphorylated, 44%; with ABL1-phosphorylated, 6%; with ABL2 it was 7%; in the assay with ACVR1B it was 0%; in the assay on ACVR1, 0%.

As to `COc1ccc(Nc2ncc(C#N)c(Nc3ccccc3C(N)=O)n2)cc1N1CCN(C)CC1.Cl` [GSK1558669], the “%Inh” value in the assay with AAK1 is given as 97.2%; in the assay on ABL1-nonphosphorylated, 100%; in the assay with ABL1-phosphorylated, 100%; in the assay with ABL2, 99.2%; in the assay on ACVR1B, 33%; in the assay with ACVR1, 33%.
